# Source: PubChem BioAssay (NCI)
# Several values for one entry are separate records, joined by “and”; a condition that tells them apart may be missing. Equal entries are not always repeated. About 83,000 compounds went through this panel and 20% of them were active in at least one assay; those are over-represented in the sample as a whole.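 How to read the values: 0–100, growth inhibition (40 = 60% inhibited); 0, no net growth; -100 to 0, cell death (-40 = 40% of starting cells died; -100 = all dead).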 Activity calls are given as the source filed them. Rule for the calls: active = growth percent below 10; inactive = the rest.
# Experiments:
# Assay in all cases: NCI-60 one-dose screen, 48 h (100 = growth as untreated, 0 = no growth, -100 = all killed)
# Details in all cases: 10 µM unless noted
# [1] = test system: NCI-H226 lung
# [2] = test system: 786-0 renal
# [3] = test system: DU-145 prostate
# [4] = test system: MDA-MB-231 breast
# [5] = test system: SF-268 CNS
# [6] = test system: SF-539 CNS
# [7] = test system: UACC-257 melanoma
# [8] = test system: PC-3 prostate
# [9] = test system: LOX IMVI melanoma
# [10] = test system: SK-MEL-28 melanoma
# [11] = test system: SK-MEL-2 melanoma
# [12] = test system: SN12C renal
# [13] = test system: TK-10 renal
# [14] = test system: HL-60(TB) leukemia
# [15] = test system: RPMI-8226 leukemia
# [16] = test system: NCI/ADR-RES ovarian
# [17] = test system: MCF7 breast
# [18] = test system: HCT-116 colon
# [19] = test system: KM12 colon
# [20] = test system: UACC-62 melanoma
structure (smiles),measurement,setting,value
Cc1cccc(N(C)c2cccc3c2C(=O)[Se]C3)c1C,growth,[1],36.6% (inactive)
same,growth,[2],78% (inactive)
same,growth,[3],34.6% (inactive)
same,growth,[4],53.6% (inactive)
same,growth,[5],52.4% (inactive)
same,growth,[6],56.4% (inactive)
same,growth,[7],50.7% (inactive)
same,growth,[8],66.7% (inactive)
same,growth,[9],38.2% (inactive)
same,growth,[10],75.6% (inactive)
same,growth,[11],62.8% (inactive)
same,growth,[12],84.8% (inactive)
same,growth,[13],62.8% (inactive)
same,growth,[14],-17.1% (active)
same,growth,[15],81.9% (inactive)
same,growth,[16],13.6% (inactive)
same,growth,[17],49.6% (inactive)
same,growth,[18],3.47% (active)
same,growth,[19],14.6% (inactive)
CC(=O)O[C@H]1CCC2(C)C(=CCC3C2CCC2(C)/C(=N/OC(=O)c4ccc(N(CCCl)CCCl)cc4)CCC32)C1 (some centres not stated),growth,[1],101% (inactive)
same,growth,[2],47.6% (inactive)
same,growth,[3],78.7% (inactive)
same,growth,[4],40.5% (inactive)
same,growth,[5],5.4% (active)
same,growth,[6],51.5% (inactive)
same,growth,[7],97.2% (inactive)
same,growth,[8],47.8% (inactive)
same,growth,[9],5.24% (active)
same,growth,[10],81.8% (inactive)
same,growth,[11],99.2% (inactive)
same,growth,[12],47.3% (inactive)
same,growth,[14],17.5% (inactive)
same,growth,[15],26.6% (inactive)
same,growth,[16],44% (inactive)
same,growth,[17],39% (inactive)
same,growth,[18],9.02% (active)
same,growth,[19],47.6% (inactive)
C/C(=N/OC(=O)N(C)C)c1ccc(Cl)cc1Cl,growth,[1],104% (inactive)
same,growth,[2],100% (inactive)
same,growth,[3],109% (inactive)
same,growth,[4],116% (inactive)
same,growth,[5],103% (inactive)
same,growth,[6],95.9% (inactive)
same,growth,[7],101% (inactive)
same,growth,[8],118% (inactive)
same,growth,[20],98.7% (inactive)
same,growth,[9],97.8% (inactive)
same,growth,[10],110% (inactive)
same,growth,[11],88.8% (inactive)
same,growth,[12],96.8% (inactive)
same,growth,[13],88.5% (inactive)
same,growth,[14],93.7% (inactive)
same,growth,[15],103% (inactive)
same,growth,[16],96.7% (inactive)
same,growth,[17],95% (inactive)
same,growth,[18],99.1% (inactive)
same,growth,[19],108% (inactive)
O1[As]2O[As]3O[As]1O[As](O2)O3,growth,[1],0.918% (active)
same,growth,[2],10.7% (inactive)
same,growth,[4],-22.8% (active)
same,growth,[5],5.42% (active)
same,growth,[6],-4.27% (active)
same,growth,[7],-22.1% (active)
same,growth,[8],10.7% (inactive)
same,growth,[20],-53.3% (active)
same,growth,[9],0.399% (active)
same,growth,[10],-17.6% (active)
same,growth,[11],-34.8% (active)
same,growth,[12],4.31% (active)
same,growth,[13],3.92% (active)
same,growth,[14],1.06% (active)
same,growth,[15],15.1% (inactive)
same,growth,[16],13.8% (inactive)
same,growth,[17],6.19% (active)
same,growth,[18],-10.3% (active)
same,growth,[19],39% (inactive)
CC(C)(C)NCC(O)c1ccccc1Cl (configuration not stated),growth,[1],45% (inactive)
same,growth,[2],20.9% (inactive)
same,growth,[3],-27.8% (active)
same,growth,[4],12.8% (inactive)
same,growth,[5],26.6% (inactive)
same,growth,[6],7.78% (active)
same,growth,[7],54.5% (inactive)
same,growth,[8],18% (inactive)
same,growth,[9],35.1% (inactive)
same,growth,[10],48.2% (inactive)
same,growth,[11],-20.2% (active)
same,growth,[12],24.1% (inactive)
same,growth,[13],17.3% (inactive)
same,growth,[14],1.68% (active)
same,growth,[15],6.19% (active)
same,growth,[16],85.6% (inactive)
same,growth,[18],7.48% (active)
same,growth,[19],3.52% (active)
O=C(O)CCC1N=C(c2cccc(O)c2)c2ccccc2NC1=O (configuration not stated),growth,[20],88.5% [30 µM] (inactive)
same,growth,[17],83.2% [30 µM] (inactive)
NC(=O)CN1C(=O)C(Cc2ccccc2)N=C(c2cccc(O)c2)c2ccccc21 (configuration not stated),growth,[20],97.8% [30 µM] (inactive)
same,growth,[13],102% [30 µM] (inactive)
same,growth,[17],96.4% [30 µM] (inactive)
C=C1C(=O)O[C@H]2[C@H]1CC/C(CNC(=O)c1cc3cc(OC)ccc3[nH]1)=C\CC[C@@]1(C)O[C@@H]21,growth,[14],-21.3% (active)
Cn1cnnc1[S-].[Au+].c1ccc([PH+](c2ccccc2)c2ccccc2)cc1,growth,[2],1.78% (active)
same,growth,[3],33.6% (inactive)
same,growth,[4],30.3% (inactive)
same,growth,[5],12.5% (inactive)
same,growth,[6],15.4% (inactive)
same,growth,[7],22.9% (inactive)
same,growth,[8],23.8% (inactive)
same,growth,[20],-15.1% (active)
same,growth,[9],-48.6% (active)
same,growth,[10],10.5% (inactive)
same,growth,[11],0.754% (active)
same,growth,[12],15.9% (inactive)
same,growth,[13],-44.5% (active)
same,growth,[14],-12.7% (active)
same,growth,[15],-3.32% (active)
same,growth,[16],69.5% (inactive)
same,growth,[17],-56.5% (active)
same,growth,[18],3.71% (active)
same,growth,[19],58.3% (inactive)
N#CCN1C(=O)C(Cc2ccccc2)N=C(c2cccc(O)c2)c2ccc(Cl)cc21 (configuration not stated),growth,[13],102% [30 µM] (inactive)
same,growth,[17],100% [30 µM] (inactive)
O=C1NC(=O)C(CCC(=O)c2cccc3ccccc23)C(=O)N1,growth,[20],77.1% [100 µM] (inactive) and 44.6% [100 µM] (inactive)
same,growth,[13],106% [100 µM] (inactive) and 8.08% [100 µM] (active)
same,growth,[17],91% [100 µM] (inactive) and 51.9% [100 µM] (inactive)
COc1cccc(NC(=O)Nc2ccc(Oc3ncnc4[nH]c(C)c(C)c34)cc2)c1,growth,[14],88.4% (inactive)
CNC(=O)O/N=C(/C)c1ccc(Cl)cc1,growth,[1],92.1% (inactive)
same,growth,[2],90.7% (inactive)
same,growth,[3],114% (inactive)
same,growth,[4],120% (inactive)
same,growth,[5],110% (inactive)
same,growth,[6],125% (inactive)
same,growth,[7],104% (inactive)
same,growth,[8],91.8% (inactive)
same,growth,[20],114% (inactive)
same,growth,[9],106% (inactive)
same,growth,[10],105% (inactive)
same,growth,[11],97.2% (inactive)
same,growth,[12],105% (inactive)
same,growth,[13],91.6% (inactive)
same,growth,[14],92.1% (inactive)
same,growth,[15],96.3% (inactive)
same,growth,[16],109% (inactive)
same,growth,[17],96.6% (inactive)
same,growth,[18],99.9% (inactive)
same,growth,[19],114% (inactive)
Nc1nc(N)c2c(n1)NC(c1cccc(Nc3ccnc4cc(C(F)(F)F)ccc34)c1)CC(c1ccc(Cl)cc1)=N2 (configuration not stated),growth,[14],34.3% (inactive)
COC[C@H](C)n1c(C2CCOCC2)nc2cnc3cc(-c4c(C)noc4C)c(OC)cc3c21,growth,[14],31.5% (inactive)
Cn1ccnc1C(=O)/C=C/c1ccc(CC(=O)Nc2cc(F)c(F)c(F)c2)cc1,growth,[14],-31.2% (active)
CCCCCCCCCCCCCC/C=C\C(CC(=O)O)C(=O)O (configuration not stated),growth,[14],72.4% (inactive)
O=[P@@]1(c2ccccc2)O[C@H](COCc2ccccc2)[C@@H](OCc2ccccc2)[C@H](OCc2ccccc2)[C@H]1O,growth,[14],98.5% (inactive)
C=CCO[C@H]1CO[C@H]2[C@@H]1OC[C@@H]2Oc1ccc(Nc2ccnc(Nc3ccc(O[C@H]4CO[C@H]5[C@@H]4OC[C@@H]5OCC=C)c(Cl)c3)n2)cc1Cl,growth,[14],-51.4% (active)
NC(=O)CN1C(=O)C(Cc2ccc(O)cc2)N=C(c2cccc(O)c2)c2ccccc21 (configuration not stated),growth,[20],80.7% [30 µM] (inactive)
same,growth,[13],106% [30 µM] (inactive)
same,growth,[17],75.5% [30 µM] (inactive)
CC(C)CCc1nc2ccc(NCc3ccc(OCCN4CCC(C)CC4)cc3)cc2[nH]1,growth,[14],84.8% (inactive)
O=C(O)CNC(=O)c1ccccc1,growth,[1],109% (inactive)
same,growth,[2],100% (inactive)
same,growth,[3],119% (inactive)
same,growth,[4],110% (inactive)
same,growth,[5],107% (inactive)
same,growth,[6],89% (inactive)
same,growth,[7],92.4% (inactive)
same,growth,[8],102% (inactive)
same,growth,[20],103% (inactive)
same,growth,[9],95.9% (inactive)
same,growth,[10],107% (inactive)
same,growth,[11],97.2% (inactive)
same,growth,[12],107% (inactive)
same,growth,[15],92.2% (inactive)
same,growth,[16],101% (inactive)
same,growth,[17],104% (inactive)
same,growth,[18],98.2% (inactive)
same,growth,[19],105% (inactive)
N#Cc1ccc(O)c(C2=NCC(c3ccc(-c4ccccc4)cc3)O2)c1 (configuration not stated),growth,[14],-17.3% (active)
C[C@H](c1nc2ccc(C#N)cc2[nH]1)[C@H]1CC[C@H]2[C@@H]3CCC4=CC(=O)CC[C@]4(C)[C@H]3CC[C@]12C,growth,[14],56.3% (inactive)
C=C(C)[C@@H]1CC[C@]2(N=C=O)CC[C@]3(C)[C@H](CC[C@@H]4[C@@]5(C)Cc6c([nH]c7ccccc67)C(C)(C)[C@@H]5CC[C@]43C)[C@@H]12,growth,[14],46.2% (inactive)
Oc1c(I)cc(I)cc1CNCc1ccccn1,growth,[14],20.2% (inactive)
Cc1ccc2c(c1)C(C)Cc1c(ncnc1-n1cnc3cc(C)ccc31)N2C (configuration not stated),growth,[14],-22% (active)
CCOC(=O)C1(c2ccccc2)CCN(CC(=O)c2ccc(NC(C)=O)cc2)CC1,growth,[1],107% (inactive)
same,growth,[2],110% (inactive)
same,growth,[3],123% (inactive)
same,growth,[4],102% (inactive)
same,growth,[5],116% (inactive)
same,growth,[6],113% (inactive)
same,growth,[7],104% (inactive)
same,growth,[8],86.8% (inactive)
same,growth,[9],88.8% (inactive)
same,growth,[10],124% (inactive)
same,growth,[11],89.2% (inactive)
same,growth,[12],93.2% (inactive)
same,growth,[13],96.4% (inactive)
same,growth,[14],111% (inactive)
same,growth,[15],88.3% (inactive)
same,growth,[16],107% (inactive)
same,growth,[17],107% (inactive)
same,growth,[18],97.7% (inactive)
same,growth,[19],112% (inactive)
CCN1CC2(CN(CC)C1=S)C(=O)NC(=O)NC2=O,growth,[2],90.3% (inactive)
same,growth,[3],97.6% (inactive)
same,growth,[4],110% (inactive)
same,growth,[5],95.1% (inactive)
same,growth,[6],107% (inactive)
same,growth,[7],94.7% (inactive)
same,growth,[8],85.7% (inactive)
same,growth,[20],101% (inactive)
same,growth,[9],103% (inactive)
same,growth,[10],105% (inactive)
same,growth,[11],99% (inactive)
same,growth,[12],107% (inactive)
same,growth,[14],83.3% (inactive)
same,growth,[15],100% (inactive)
same,growth,[16],97.4% (inactive)
same,growth,[17],92.5% (inactive)
same,growth,[18],97.3% (inactive)
same,growth,[19],94.1% (inactive)
CCCC(=O)Nc1ccc2c(c1)CN1C(=O)c3ccccc3C1=N2,growth,[14],81.9% (inactive)
O=C(CSc1nnc(-c2ccc(Cl)cc2)o1)c1ccccc1,growth,[14],90.9% (inactive)
N#CC(C#N)=Cc1ccc2ccccc2c1,growth,[1],106% (inactive)
same,growth,[2],104% (inactive)
same,growth,[3],109% (inactive)
same,growth,[4],106% (inactive)
same,growth,[5],116% (inactive)
same,growth,[6],107% (inactive)
same,growth,[7],108% (inactive)
same,growth,[8],95.7% (inactive)
same,growth,[20],115% (inactive)
same,growth,[9],84% (inactive)
same,growth,[10],113% (inactive)
same,growth,[11],102% (inactive)
same,growth,[12],111% (inactive)
same,growth,[13],111% (inactive)
same,growth,[14],96.4% (inactive)
same,growth,[15],90.3% (inactive)
same,growth,[16],108% (inactive)
same,growth,[17],103% (inactive)
same,growth,[18],107% (inactive)
COc1cccc(CCC2C(=O)CCCC2=O)c1,growth,[14],87.2% (inactive)
